Laboratory results as given in PubChem BioAssay (NCATS).
Results filed as inconclusive are left out. Activity calls are given as the source filed them. Unless noted, calls follow the shape of the dose curve; as a rule, active = well fitted curve in the direction sought with a large enough effect; inconclusive = small, poorly fitted or top-dose-only effect, or another doubt; inactive = no such curve, though single readings can be large; an effect the other way counts as inactive or inconclusive.

How the values were obtained:
[1] = target: Luciferin 4-monooxygenase (Photinus pyralis) (UniProt P08659); experiment: Biochemical firefly luciferase enzyme assay for NPC (AID 624030);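 also: purified P. pyralis luciferase at 10 nM with luciferin and ATP substrate; 0% = DMSO and -100% = full luciferase inhibition by PTC124 control; nearly all actives have a fitted effect of over 70% in size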
Sequence of Luciferin 4-monooxygenase (Photinus pyralis) (P08659 whole entry, looked up): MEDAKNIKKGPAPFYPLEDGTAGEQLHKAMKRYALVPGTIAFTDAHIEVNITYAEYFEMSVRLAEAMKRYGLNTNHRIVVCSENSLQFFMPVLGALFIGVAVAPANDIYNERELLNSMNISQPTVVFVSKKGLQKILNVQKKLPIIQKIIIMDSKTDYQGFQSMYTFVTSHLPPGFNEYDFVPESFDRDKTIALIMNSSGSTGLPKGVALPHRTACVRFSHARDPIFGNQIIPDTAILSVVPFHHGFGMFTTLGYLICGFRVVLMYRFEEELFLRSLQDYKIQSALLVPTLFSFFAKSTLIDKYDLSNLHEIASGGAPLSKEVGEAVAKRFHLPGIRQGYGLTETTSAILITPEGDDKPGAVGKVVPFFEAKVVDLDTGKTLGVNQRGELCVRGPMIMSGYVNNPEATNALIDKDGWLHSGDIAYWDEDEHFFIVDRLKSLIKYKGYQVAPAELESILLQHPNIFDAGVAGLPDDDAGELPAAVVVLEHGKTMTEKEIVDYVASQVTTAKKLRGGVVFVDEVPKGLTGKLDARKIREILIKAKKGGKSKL
Outline: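 Purified P. pyralis luciferase at 10 nM in 50 mM Tris Acetate (final), luminescence read within 5 minutes of enzyme addition to compounds. Activity normalised to PTC124 versus DMSO; concentration-response curves classed by r2, magnitude and activity.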

[2] = P-glycoprotein substrates identified in KB-8-5-11 adenocarcinoma cell line, qHTS therapeutic library screen (AID 1346987); also: nearly all actives have a fitted effect of over 65% in size; also: potency is read from the fitted curve at half-maximal effect
Outline: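 Compounds are pinned in dose-response onto KB-8-5-11 cells (500 cells/well, colchicine-free medium) and left 72 h at 37 degree C. CellTiter-Glo luminescence then yields AC50 values.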

astro = experiment: Drug repurposing screens with cells derived from glioblastoma tumor samples (AID 1345199); settings: viability, ATP luminescence, 48 h; series mostly up to 45.9 µM; also: nearly all actives have a fitted effect of over 40% in size; also: potency is read from the fitted curve at half-maximal effect
Outline: (§1)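 Primary testing used CD133+ neurospheres from four GBM patients, seven concentrations, 48 h exposure and ATP-based viability; confirmation added three slower-growing patient lines.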

[3] = qHTS Assay for Identifying Gametocytocidal Compounds (AID 743244);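 also: % is scaled to controls: 0 for no effect and ±100 for the full control effect; actives lower the fluorescent signal which means gametocytes are killed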; settings: P. falciparum 3D7 stage III-V gametocytes, alamarBlue, 72 h; max response: stronger effect = lower value
Outline: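 Using 20,000 stage III–V 3D7 gametocytes per well, compounds were incubated 72 h under 37 °C/5% CO2. Viability was then assessed by 24 h alamarBlue reduction, measured fluorometrically at 525/598 nm.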

[4] = target: Cytochrome P450 1A2 (Homo sapiens) (UniProt P05177); experiment: p450-cyp1a2 (AID 410; calls by dose curve;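 also: -100% = full effect of reference inhibitor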)
Sequence of Cytochrome P450 1A2 (Homo sapiens) (P05177 whole entry, looked up): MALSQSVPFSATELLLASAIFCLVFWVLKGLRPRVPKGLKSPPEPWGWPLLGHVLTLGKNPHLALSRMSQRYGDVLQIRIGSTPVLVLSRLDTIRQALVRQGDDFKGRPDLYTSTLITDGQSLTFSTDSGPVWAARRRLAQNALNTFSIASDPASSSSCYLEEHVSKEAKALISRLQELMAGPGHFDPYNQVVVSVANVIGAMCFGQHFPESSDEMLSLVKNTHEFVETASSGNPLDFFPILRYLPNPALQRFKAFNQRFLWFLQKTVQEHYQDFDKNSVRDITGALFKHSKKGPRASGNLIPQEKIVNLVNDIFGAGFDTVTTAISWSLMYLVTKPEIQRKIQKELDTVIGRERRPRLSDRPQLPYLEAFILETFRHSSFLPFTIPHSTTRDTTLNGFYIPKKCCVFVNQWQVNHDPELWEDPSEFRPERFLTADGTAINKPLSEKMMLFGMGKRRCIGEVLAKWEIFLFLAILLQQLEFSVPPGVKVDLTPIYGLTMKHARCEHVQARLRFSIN
Outline: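 Luminescent demethylation readout: Luciferin-ME (100uM, equal to Km) turned over by 20nM CYP1A2 for 60 min at room temperature after NADPH regeneration addition, following 10 min compound preincubation. Normalization used 57 uM furafylline as full inhibition.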

[5] = target: Mitogen-activated protein kinase 10 (Mus musculus) (UniProt Q61831); experiment: JNK3 AlphaScreen Assay (AID 530; active = well fitted curve in either direction with a large enough effect, not every such curve was filed as active;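 also: kinase came from lysate of stimulated human HepG2 cells; signal reports phosphorylation of biotinylated GST-cJun 1-79 at Ser73 with 10 µM ATP; % is scaled to controls: 0 for no effect and ±100 for the full control effect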)
Outline: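 Activity was read by AlphaScreen after JNK3-containing HepG2 lysate (cytokine pre-activated) phosphorylated biotinylated GST-cJun with 10 uM ATP at room temperature. Phospho-Ser73 cJun antibody with Protein-A acceptor beads provided detection.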

[6] = target: 3',5'-cyclic-AMP phosphodiesterase 4B (Homo sapiens) (UniProt Q07343); experiment: qHTS Assay for Inhibitors of PDE-IV (AID 607; active = well fitted activation curve with a large enough effect in the main read-out, with a control signal flat, not every such curve was filed as active; also: % of control where 0% means no effect)
Sequence of 3',5'-cyclic-AMP phosphodiesterase 4B (Homo sapiens) (Q07343 whole entry, looked up): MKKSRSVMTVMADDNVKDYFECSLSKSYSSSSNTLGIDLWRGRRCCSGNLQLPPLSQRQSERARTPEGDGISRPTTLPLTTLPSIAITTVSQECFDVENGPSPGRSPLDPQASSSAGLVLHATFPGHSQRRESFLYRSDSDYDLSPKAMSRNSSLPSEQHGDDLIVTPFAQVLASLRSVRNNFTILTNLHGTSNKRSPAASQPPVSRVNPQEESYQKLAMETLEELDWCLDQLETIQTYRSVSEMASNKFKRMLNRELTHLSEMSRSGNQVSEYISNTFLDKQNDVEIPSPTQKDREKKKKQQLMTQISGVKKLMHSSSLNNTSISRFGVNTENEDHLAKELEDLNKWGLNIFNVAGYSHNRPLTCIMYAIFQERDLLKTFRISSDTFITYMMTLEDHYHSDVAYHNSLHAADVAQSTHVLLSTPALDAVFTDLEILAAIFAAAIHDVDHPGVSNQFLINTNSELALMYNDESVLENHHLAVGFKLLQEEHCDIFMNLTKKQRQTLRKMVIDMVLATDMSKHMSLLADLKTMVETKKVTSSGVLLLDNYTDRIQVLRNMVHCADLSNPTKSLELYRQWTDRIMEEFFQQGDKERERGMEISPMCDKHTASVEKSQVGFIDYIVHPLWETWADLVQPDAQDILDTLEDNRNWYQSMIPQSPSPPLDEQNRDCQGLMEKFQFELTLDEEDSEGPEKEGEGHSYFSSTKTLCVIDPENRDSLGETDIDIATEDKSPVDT
Outline: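 HEK293 ACTOne cells with CNG channel (1000/well), endogenous PDE4; membrane potential dye, compounds up to 22.9 uM final. Fluorescence Ex 535/Em 590; RO 20-1724 (100 uM final) as reference.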

[7] = qHTS Assay for Lipid Storage Modulators (AID 1519; calls by dose curve; as to activity change, negative = inhibition: % is scaled to controls: 0 for no effect and ±100 for the full control effect); settings: Drosophila S3 cells, BODIPY lipid droplet/cell ratio, laser cytometry, cells loaded with oleic acid
Outline: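 Cells seeded at 5,000 per well were treated with compounds over a concentration series and loaded with oleic acid (400 uM, as added). Lipid droplet fluorescence (488 nm excitation, 500-530 nm channel) was read by laser-scanning cytometry and normalized to 20 uM Triacsin C.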

[8] = target: Ubiquitin carboxyl-terminal hydrolase 1 (Homo sapiens) (UniProt O94782); experiment: Inhibitors of USP1/UAF1: Pilot qHTS (AID 504865);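 also: rhodamine fluorescence freed from ubiquitin-rhodamine substrate followed over time; top concentration of the series differs between compounds; % is scaled to controls: 0 for no effect and ±100 for the full control effect; nearly all actives have a fitted effect of over 35% in size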
Sequence of Ubiquitin carboxyl-terminal hydrolase 1 (Homo sapiens) (O94782 whole entry, looked up): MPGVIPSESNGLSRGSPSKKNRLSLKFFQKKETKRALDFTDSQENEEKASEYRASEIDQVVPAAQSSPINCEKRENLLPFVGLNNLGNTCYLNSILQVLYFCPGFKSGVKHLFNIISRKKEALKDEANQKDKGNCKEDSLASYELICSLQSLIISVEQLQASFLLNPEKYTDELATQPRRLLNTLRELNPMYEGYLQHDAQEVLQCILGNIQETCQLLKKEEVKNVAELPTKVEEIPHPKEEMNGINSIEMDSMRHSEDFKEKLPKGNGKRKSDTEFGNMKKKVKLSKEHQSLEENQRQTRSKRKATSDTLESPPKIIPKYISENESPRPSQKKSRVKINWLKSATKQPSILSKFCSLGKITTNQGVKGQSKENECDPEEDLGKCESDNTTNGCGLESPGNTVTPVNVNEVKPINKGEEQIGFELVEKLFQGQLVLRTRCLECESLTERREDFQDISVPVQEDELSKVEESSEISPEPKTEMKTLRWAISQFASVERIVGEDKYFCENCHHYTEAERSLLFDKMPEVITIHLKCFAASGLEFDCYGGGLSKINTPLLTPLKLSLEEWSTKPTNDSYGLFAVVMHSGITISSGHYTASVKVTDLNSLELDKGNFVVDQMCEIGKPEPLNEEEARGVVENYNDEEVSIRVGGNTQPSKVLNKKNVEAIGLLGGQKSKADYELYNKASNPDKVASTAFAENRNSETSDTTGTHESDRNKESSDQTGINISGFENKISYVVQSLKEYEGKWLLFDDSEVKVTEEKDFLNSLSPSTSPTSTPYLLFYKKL
Outline: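 USP1/UAF1 complex at 1 nM preincubated 15 min at room temperature with compound, then Ub-Rho substrate added at 150 nM final. Fluorescence (480/540 nm) read kinetically in 50 mM HEPES pH 7.8, 0.5 mM EDTA, 1 mM TCEP, 0.1 mg/ml BSA, 0.01% Tween-20.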

[9] = target: DNA dC->dU-editing enzyme APOBEC-3G (Homo sapiens) (UniProt Q9HC16); experiment: qHTS for inhibitors of Vif-A3G interactions: Validation (AID 588379); also: 0% is about no effect
Sequence of DNA dC->dU-editing enzyme APOBEC-3G (Homo sapiens) (Q9HC16 whole entry, looked up): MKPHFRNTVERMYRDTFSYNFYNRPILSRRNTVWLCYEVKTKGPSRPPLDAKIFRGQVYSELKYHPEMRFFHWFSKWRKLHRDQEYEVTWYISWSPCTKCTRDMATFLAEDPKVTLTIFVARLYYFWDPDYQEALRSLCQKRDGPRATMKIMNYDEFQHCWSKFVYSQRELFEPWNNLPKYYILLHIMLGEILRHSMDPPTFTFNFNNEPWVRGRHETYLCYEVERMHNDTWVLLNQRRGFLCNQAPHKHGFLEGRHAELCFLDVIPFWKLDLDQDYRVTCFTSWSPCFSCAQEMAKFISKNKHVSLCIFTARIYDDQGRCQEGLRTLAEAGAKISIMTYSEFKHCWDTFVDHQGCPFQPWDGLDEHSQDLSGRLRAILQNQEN
Outline: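 Yellow fluorescence (Ex 488, Em 500-530) of Vif-coexpressing HeLa A3G-eYFP cells, scanned by Acumen cytometer, reports blocked A3G degradation. Cells plated at 700/well overnight at 37 deg C before compound addition, then a further overnight compound incubation at 37 deg C.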

[10] = qHTS for Inhibitors of the Functional Ribonucleoprotein Complex (vRNP) of Lassa (LASV) Arenavirus: LASV Primary Screen - GLuc reporter signal (AID 1347082; calls by dose curve; tested in HEK293 reporter line; also: nearly all actives have a fitted effect of over 60% in size; also: potency is read from the fitted curve at half-maximal effect; as to activity change, negative = inhibition: % is scaled to controls: 0 for no effect and ±100 for the full control effect)
[11] = qHTS for Inhibitors of the Functional Ribonucleoprotein Complex (vRNP) of Lassa (LASV) Arenavirus: Viability assay - alamar blue signal for LASV Primary Screen (AID 1347083; calls by dose curve; tested in HEK293 reporter line; also: nearly all actives have a fitted effect of over 80% in size; also: potency is read from the fitted curve at half-maximal effect)
[12] = qHTS for Inhibitors of the Functional Ribonucleoprotein Complex (vRNP) of Lymphocytic Choriomeningitis Arenaviruses (LCMV): Viability assay - alamar blue signal for LCMV Primary Screen (AID 1347085; calls by dose curve; tested in HEK293 reporter line; also: nearly all actives have a fitted effect of over 80% in size; also: potency is read from the fitted curve at half-maximal effect)
[13] = target: Nucleoprotein (Lymphocytic choriomeningitis virus (strain Armstrong)) (UniProt P09992); experiment: qHTS for Inhibitors of the Functional Ribonucleoprotein Complex (vRNP) of Lymphocytic Choriomeningitis Arenaviruses (LCMV): LCMV Primary Screen - GLuc reporter signal (AID 1347086; calls by dose curve; also: % is scaled to controls: 0 for no effect and ±100 for the full control effect; nearly all actives have a fitted effect of over 70% in size)
Sequence of Nucleoprotein (Lymphocytic choriomeningitis virus (strain Armstrong)) (P09992 whole entry, looked up): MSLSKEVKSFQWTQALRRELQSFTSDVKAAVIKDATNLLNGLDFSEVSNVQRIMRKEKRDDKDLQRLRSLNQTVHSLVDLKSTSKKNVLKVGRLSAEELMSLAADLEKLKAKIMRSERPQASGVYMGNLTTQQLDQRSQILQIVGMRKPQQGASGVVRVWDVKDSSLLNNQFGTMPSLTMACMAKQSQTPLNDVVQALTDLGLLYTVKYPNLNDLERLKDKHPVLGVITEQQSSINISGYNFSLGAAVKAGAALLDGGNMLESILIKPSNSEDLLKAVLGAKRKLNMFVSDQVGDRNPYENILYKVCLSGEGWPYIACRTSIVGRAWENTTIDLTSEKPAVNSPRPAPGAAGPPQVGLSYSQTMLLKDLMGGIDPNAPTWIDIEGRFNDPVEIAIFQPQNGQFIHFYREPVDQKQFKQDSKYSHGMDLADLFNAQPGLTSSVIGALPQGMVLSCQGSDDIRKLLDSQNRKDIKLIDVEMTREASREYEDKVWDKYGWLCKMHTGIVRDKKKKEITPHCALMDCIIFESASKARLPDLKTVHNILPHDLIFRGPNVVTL

[14] = tested on: Zika virus NS2B-NS3 protease; experiment: Primary screen GU AMC qHTS for Zika virus inhibitors (AID 1347154);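 also: 0% = no-inhibitor control and -100% = no-enzyme control; nearly all actives have a fitted effect of over 70% in size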
Outline: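 Unlinked Zika NS2B hydrophilic domain–NS3 protease complex at 25 nM in 10 mM Tris-HCl pH 8.0, 0.01% Tween 20, with an AMC peptide substrate. Fluorescence change (340/450 nm) over 15 min at room temperature, normalized to controls, fitted to 4-parameter Hill.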

[15] = Primary qHTS for small molecule stabilizers of the endoplasmic reticulum resident proteome: Secreted ER Calcium Modulated Protein (SERCaMP) assay (AID 1508630); also: % is scaled to controls: 0 for no effect and ±100 for the full control effect
Outline: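 The SH-SY5Y reporter protocol was run at 3 concentrations up to 38.3 uM (primary) or 11 concentrations (follow-up): 16 h compound, 100 nM thapsigargin for 4 h, then extracellular luciferase luminescence.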

[16] = Drug repurposing screens with cells derived from glioblastoma tumor samples (AID 1345199); settings: GBM patient neurospheres viability, ATP luminescence, 48 h; Potency: tumour line A; series mostly up to 45.9 µM; also: nearly all actives have a fitted effect of over 40% in size; also: potency is read from the fitted curve at half-maximal effect
Outline: as §1

CCCSc1cc(OC)c(CCN)cc1OC
active: Potency [2] 20 µM | Potency (astro) 31.6 µM
inactive: Potency [1]

CC[C@@H](O)C(C[C@@H](C)N(C)C)(c1ccccc1)c1ccccc1
inactive: Potency [1] | max response [3] 5.08% | Potency (astro)

Clc1ccc([C@@H]2C[C@H]3CC[C@@H]2N3)cn1
0.171%: max response ([7]; measured here: cell count channel max response)
inactive: Potency [4] | outcome [5] | Potency [6] | activity change, negative = inhibition ([7]; at 57.5 µM (top of the series)) -3.65% | Potency [8] | Potency [9] | max response [3] 7.9% | Potency [2] | Potency [10] | Potency [11] | Potency [12] | Potency [13] | Potency [14] | Potency [15] | Potency [16] | Potency (astro)
-1.79%: max response ([7]; measured here: lipid channel max response)

CCS(=O)(=O)c1cccc(-c2cc(C(=O)NC3CCN(C)CC3)c(C)c3[nH]c4ncc(C)cc4c23)c1
active: Potency [10] 12.2 µM | Potency [11] 6.85 µM | Potency [12] 6.11 µM

O=C1NC(=O)C(=Cc2ccc3nccc(-c4ccncc4)c3c2)S1
active: Potency [10] 0.432 µM | Potency [11] 0.109 µM | Potency [12] 0.273 µM

CC(=O)OC1CCC2(C)C(COc3ccc4ccc(=O)oc4c3)C(C)(O)CCC2C1(C)C (stereo unspecified)
inactive: Potency [10] | Potency [11] | Potency [12]

CN(C)S(=O)(=O)c1ccc2c(c1)C(=Cc1cc3c([nH]1)CCCC3)C(=O)N2
active: Potency [11] 10.9 µM | Potency [12] 2.73 µM
inactive: Potency [10]
